The target of assay [1] is Glutathione peroxidase 1 (Homo sapiens) (UniProt P07203). As to the kind of experiment: Primary qHTS Assay for Inhibitors of Recombinant Selenoprotein Glutathione Peroxidase 1 (GPX1) (AID 1845191). Also: nearly all actives have a fitted effect of over 65% in size. Also: potency is read from the fitted curve at half-maximal effect. As to activity, negative = inhibition: % is scaled to controls: 0 for no effect and ±100 for the full control effect. The gist of the method: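 NADPH consumption tracked by fluorescence at 340/450 nm between t=0 and t=15 min, room temperature. Final mix: 10 nM GPX1, 100 nM glutathione reductase, 1 mM GSH, 0.5 mM NADPH, 0.5 mM cumene hydroperoxide, 0.01% BSA; 30 min compound–enzyme preincubation.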

In assay [2] the target is Phospholipid hydroperoxide glutathione peroxidase GPX4 (Homo sapiens) (UniProt P36969). As to the kind of experiment: Primary qHTS Assay for Inhibitors of Recombinant Selenoprotein Glutathione Peroxidase 4 (GPX4) (AID 1845192). Also: nearly all actives have a fitted effect of over 65% in size. The gist of the method: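 NADPH consumption followed by fluorescence at 340/450 nm, t=0 and after 15 min at room temperature. Reaction started with cumene hydroperoxide (0.5 mM final) after 30 min compound–GPX4 preincubation; final 200 nM GPX4, 100 nM GR, 1 mM GSH, 0.5 mM NADPH.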
For orientation: Quantitative high-throughput screening tests each substance at several concentrations.

Assay [3] addresses Luciferin 4-monooxygenase (Photinus pyralis) (UniProt P08659). As to the kind of experiment: Primary firefly luciferase (FLuc) qHTS assay for identification of artifact compounds. (AID 1845220). Also: nearly all actives have a fitted effect of over 60% in size. Also: potency is read from the fitted curve at half-maximal effect. The gist of the method:
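Compounds sat 15 min at room temperature with 10 uM luciferin and 10 uM ATP (pH 7.6 Tris acetate). Firefly luciferase (10 nM final) was then added, and luminescence was read 5 min later. Data normalized to no-enzyme and DMSO controls were Hill-fitted.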

Assay [4] is described as follows: Primary fluorescence-based thiol-reactive (MSTI) qHTS assay for identification of artifact compounds. (AID 1845221). Also: nearly all actives have a fitted effect of over 65% in size. Also: potency is read from the fitted curve at half-maximal effect.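 As to activity change, negative = thiol reactive: series mostly up to about 54 µM; thiol-reactive compounds lower the probe fluorescence signal.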 The method, boiled down: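 Probe: MSTI 4 uM, PBS pH 7.4, 2% DMSO. Incubation 1 h, RT, light-protected. Readout fluorescence 525/598 nm.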
Assay [5] concerns Nanoluciferase (engineered Oplophorus gracilirostris luciferase). As to the kind of experiment: Primary Nanoluciferase (NLuc) qHTS assay for identification of artifact compounds. (AID 1845222).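 Also: series mostly up to about 54 µM; 0% = DMSO and -100% = no enzyme.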 The method, boiled down: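 Luminescence from secreted NLuc (filtered, 1:55-diluted S16 cell medium) read 5 min after Nano-Glo substrate; compounds preincubated 15 min, RT. Hill fits of inhibition normalized to DMSO and no-enzyme.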

Assay [6] can be described thus: Primary redox qHTS assay for identification of artifact compounds. (AID 1845223).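 Also: 0% = DMSO and 100% = reference compound.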 The gist of the method: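 Redox-cycling detection via DTT (250 uM final) oxidation coupled to Amplex Red (25 uM)/HRP (250 mU/mL) in HBSS. 15 min preincubation plus 30 min after DTT, room temperature. Ex/Em 525/598 nm; 4-parameter Hill fit against DMSO and 10 uM DA3003.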

Unmarked numbers belong to inactive results. Inconclusive results are not listed. Calls of active or inactive are those of the source. Calls follow the shape of the dose curve; as a rule, active = well fitted curve in the direction sought with a large enough effect; inconclusive = small, poorly fitted or top-dose-only effect, or another doubt; inactive = no such curve, though single readings can be large; an effect the other way counts as inactive or inconclusive.

Chain of Phospholipid hydroperoxide glutathione peroxidase GPX4 (Homo sapiens) (P36969 whole entry, looked up): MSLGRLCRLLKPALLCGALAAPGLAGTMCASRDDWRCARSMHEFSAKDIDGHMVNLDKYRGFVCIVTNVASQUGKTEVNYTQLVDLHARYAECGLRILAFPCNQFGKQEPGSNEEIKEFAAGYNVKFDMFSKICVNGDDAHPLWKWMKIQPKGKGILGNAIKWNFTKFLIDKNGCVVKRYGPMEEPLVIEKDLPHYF
Chain of Glutathione peroxidase 1 (Homo sapiens) (P07203 whole entry, looked up): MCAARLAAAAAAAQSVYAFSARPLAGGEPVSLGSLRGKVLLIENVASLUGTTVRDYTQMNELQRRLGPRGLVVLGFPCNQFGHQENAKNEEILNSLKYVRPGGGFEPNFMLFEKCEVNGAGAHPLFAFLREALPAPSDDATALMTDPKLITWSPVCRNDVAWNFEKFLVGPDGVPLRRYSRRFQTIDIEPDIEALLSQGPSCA

With `C=C1C(=O)O[C@H]2/C=C(/C)[C@@H](OC(C)=O)C/C=C(\C)C[C@@H](OC(=O)/C(=C/C)COC(=O)/C(=C/C)CO)[C@@H]12`, the Potency result in assay [1], in assay [2], in assay [3], in assay [4], in assay [5] and in assay [6] was “inactive” throughout.
On to `COC(CCc1ccc(O)cc1)CC(=O)CCc1ccc(O)cc1` (centres undefined), for which the Potency entry in assay [1], in assay [2], in assay [3], in assay [4], in assay [5] and in assay [6] was “inactive” in each case.
As to `Nc1ncnc2c1c(-c1ccc(Cl)cc1)nn2-c1cccc(-c2cnnn2Cc2cccc(-c3ccccc3)c2)c1`, the Potency entry in assay [1], in assay [2], in assay [3], in assay [4], in assay [5] and in assay [6] was “inactive” each time.
`COC(=O)CC[C@@H](C)C1CCC2C3CCC4C[C@H](OC(C)=O)CCC4(C)C3C[C@H](O)C21C` (some centres undefined): the Potency result in assay [1], in assay [2], in assay [3], in assay [4], in assay [5] and in assay [6] was “inactive” throughout.
Turning to `Cc1csc(N(C(=O)CSc2ccc(-c3ccccc3)nn2)C2CC2)n1`, in assay [1], the Potency was 20.2 µM (active). The Potency entry in assay [2], in assay [3], in assay [4], in assay [5] and in assay [6] was “inactive” each time.
Turning to `CC1(C)CC[C@]2(C(=O)O)[C@H](O)C[C@]3(C)C(=CCC4[C@@]5(C)CC[C@H](O[C@@H]6O[C@H](CO[C@@H]7OC[C@H](O)[C@H](O)[C@H]7O[C@@H]7OC[C@H](O)[C@H](O)[C@H]7O)[C@@H](O)[C@H](O)[C@H]6O)C(C)(C)C5CC[C@]43C)[C@@H]2C1` (some centres undefined), the Potency result in assay [1] and in assay [2] was “inactive” each time. Also, in assay [3], the outcome is “inactive [at 11.6 µM]”. The activity change, negative = thiol reactive in assay [4] was 133% [at 11.5 µM]. Further, in assay [5], the activity, negative = inhibition is 1.1% [at 11.6 µM]. Moreover, the redox activity (% of DA3003) in assay [6] was 16.3% [at 11.5 µM].
In the case of `CCCC1(CCC)CCC2(CCN(CCCN(CC)CC)C2)CC1`, the Potency result in assay [1], in assay [2], in assay [3], in assay [4], in assay [5] and in assay [6] was “inactive” throughout.
On to `CC(C)(Cc1ccccc1)NCC(O)c1ccc(O)c(NS(C)(=O)=O)c1` (centres undefined), for which the Potency result in assay [1], in assay [2], in assay [3], in assay [4], in assay [5] and in assay [6] was “inactive” throughout.
On to `Cc1cccc(-c2[nH]ncc2-c2ccc(F)c(-c3cnn(CCO)c3)c2)n1`, for which the Potency result in assay [1], in assay [2], in assay [3], in assay [4], in assay [5] and in assay [6] was “inactive” throughout.
In the case of `CC(C)C[C@H](CO)Nc1nc(S[C@@H](C)c2ccccc2)nc2nc(N)sc12`, the Potency entry in assay [1], in assay [2], in assay [3], in assay [4], in assay [5] and in assay [6] was “inactive” in each case.
Regarding `Cc1nc2ccc(-n3ncc(C(=O)c4cc5ccccc5[nH]4)c3N)cc2[nH]1`, the Potency entry in assay [1], in assay [2], in assay [4], in assay [5] and in assay [6] was “inactive” in each case. Moreover, the Potency in assay [3] is 3.38 µM (active).
As to `COc1cccc(-c2cn(-c3ccc(CCN4CCC(O)CC4)cc3)c3ncnc(N)c23)c1`, the Potency entry in assay [1], in assay [2], in assay [3], in assay [4], in assay [5] and in assay [6] was “inactive” each time.
`O=C(C(Cc1cccc(C(F)(F)F)c1)NS(=O)(=O)c1cc(F)c2c(c1)CCNC2)N1CCCC1` (centres undefined): the Potency result in assay [1], in assay [2], in assay [3], in assay [4], in assay [5] and in assay [6] was “inactive” throughout.
For `COc1ccc(C2(N(C)C(=O)c3ccc(NC(=O)c4ccco4)cc3)CCOCC2)cc1`, the Potency entry in assay [1], in assay [2], in assay [3], in assay [4], in assay [5] and in assay [6] was “inactive” each time.
For `CN(C)C(=O)COC(=O)c1cc(-c2ccc(C3CCNCC3)cc2)c2ccc(-c3ccc(C(F)(F)F)cc3)cc2c1`, the Potency result in assay [1], in assay [2], in assay [3], in assay [4], in assay [5] and in assay [6] was “inactive” each time.
Consider `CC(O)(C(=O)O)C1CCC2(C)C1CCC1(C)C2CCC2C3(C)CCC(O)C(C)(COC4OC(CO)C(O)C(O)C4O)C3CCC21C` (centres undefined), for which the Potency entry in assay [1], in assay [2], in assay [3], in assay [4], in assay [5] and in assay [6] was “inactive” each time.
Consider `c1cc(NCCc2c[nH]c3ccccc23)cc(Nc2ccncc2)c1`, for which the Potency entry in assay [1], in assay [2], in assay [3], in assay [5] and in assay [6] was “inactive” each time. In addition, in assay [4], the Potency was 2.67 µM (active).
In the case of `Cc1sc2c(c1C)C(c1ccc(Cl)cc1)=N[C@H](CC(=O)NCCCCNC(=O)COc1cccc3c1C(=O)N([C@H]1CCC(=O)NC1=O)C3=O)c1nnc(C)n1-2`, the Potency result in assay [1], in assay [2], in assay [3], in assay [4], in assay [5] and in assay [6] was “inactive” in each case.
For the compound `C=C[C@H](/C=C\c1ccc(O)cc1)c1ccc(O)cc1`, the Potency result in assay [1], in assay [2], in assay [3], in assay [4], in assay [5] and in assay [6] was “inactive” in each case.
Take `C=C1C(=O)OC2C1CCC1(C)C(O)CC=C(C)C21` (centres undefined): the Potency entry in assay [1], in assay [2], in assay [3], in assay [5] and in assay [6] was “inactive” each time. The Potency in assay [4] is 11.9 µM (active).
As to `CC1(C=O)CCCC2(C)C1CCC13CC(CO)C(CCC12)C3` (centres undefined), the Potency entry in assay [1], in assay [2], in assay [3], in assay [4], in assay [5] and in assay [6] was “inactive” each time.
In the case of `Cn1cc(-c2ccc(S(=O)(=O)n3ccc(/C=C/C(=O)Nc4ccccc4N)c3)cc2)cn1`, the Potency entry in assay [1], in assay [2], in assay [3], in assay [4], in assay [5] and in assay [6] was “inactive” each time.
Regarding `CC1=CC2/C=C(\C)CCC(O)C(=O)C(O)CC(=O)C23C(=O)NC(CC(C)C)C3C1C` (centres undefined), the Potency entry in assay [1], in assay [2], in assay [3], in assay [4], in assay [5] and in assay [6] was “inactive” in each case.
As for `CC(C)(C)c1ccc(C(=O)Nc2cc(Cl)c(Br)cc2C(=O)O)cc1`, the Potency entry in assay [1], in assay [2], in assay [4], in assay [5] and in assay [6] was “inactive” throughout. Further, the Potency in assay [3] was 6.75 µM (active).

For the origin of these results see PubChem BioAssay (NCATS).
